# An excerpt weighted towards active compounds, which were near 2.4% of everything screened.
# D2 PAM-1 – Beta-Arrestin HTS for Positive Allosteric Modulators of the Human D2 Dopamine Receptor: Potentiators; D(2) dopamine receptor (Homo sapiens), P14416; hit rate 0.23% among 360,000; potentiation, % (no concentration beside the values); AID 624464, 2012; DiscoveRx D2 beta-arrestin cells, luminescence, 90 min; 100% = 57 uM dopamine signal; in the data active means potentiation above about 50%
# Target sequence (P14416 whole entry, looked up): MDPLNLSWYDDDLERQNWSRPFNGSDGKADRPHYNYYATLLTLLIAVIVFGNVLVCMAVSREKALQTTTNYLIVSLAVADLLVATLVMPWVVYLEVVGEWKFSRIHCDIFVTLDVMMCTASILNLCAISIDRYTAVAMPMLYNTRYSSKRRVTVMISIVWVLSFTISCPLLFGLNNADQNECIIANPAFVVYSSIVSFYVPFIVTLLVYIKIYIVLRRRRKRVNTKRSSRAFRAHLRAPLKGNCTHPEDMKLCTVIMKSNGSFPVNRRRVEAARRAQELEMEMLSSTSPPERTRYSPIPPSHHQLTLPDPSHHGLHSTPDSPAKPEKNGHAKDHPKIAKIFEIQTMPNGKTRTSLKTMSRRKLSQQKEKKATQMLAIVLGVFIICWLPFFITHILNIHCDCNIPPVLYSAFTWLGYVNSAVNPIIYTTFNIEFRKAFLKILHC
#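 PathHunter beta-arrestin assay in DiscoveRx D2 cells. Compounds were added with an EC20 of dopamine (50 nM final) for 90 min at 37 deg C. Luminescence was read 1 h after detection reagent, with 57 uM dopamine as the EC100 control.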
# D2 PAM-2 – HTS Assay for Positive Allosteric Modulators of the Human D2 Dopamine Receptor: Primary Screen for Potentiators; HEK293 T-REx D2, calcium flux, EC20 dopamine potentiation; potentiation, % at 10 µM; hit rate 0.34% among 340,000; AID 485347, 2010;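 active means potentiation over 3 SD above the plate norm, cut at about 30% in these data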; further: 0% is about no effect
#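 Potentiation of an EC20 dopamine calcium response is measured in a force-coupled, tetracycline-inducible Hek293 Trex D2 line. Compound-only kinetic reads over 180 s flag agonists before dopamine addition.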
# D2 ag-1 – HTS Assay for Allosteric Agonists of the Human D2 Dopamine Receptor: Primary Screen for Agonists; D(2) dopamine receptor (Homo sapiens), P14416; HEK293 T-REx D2 cells, calcium flux agonist mode; activation, % at 2 µM; hit rate 0.53% among 340,000; AID 485358, 2010;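 active means activation over 3 SD above normal in the single-dose calcium agonist read, cut at about 30% in these data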; further: 0% is about no effect
#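 Tetracycline-induced HEK293 Trex cells with D2 receptor force-coupled to calcium signaling, plated overnight at 30 C and loaded with no-wash calcium dye. Calcium flux read kinetically for 180 s after compound addition; responses flag agonists.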
# D2 antag – HTS Assay for Allosteric Antagonists of the Human D2 Dopamine Receptor: Primary Screen for Antagonists; D(2) dopamine receptor (Homo sapiens), P14416; HEK293 TREx D2 cells, calcium flux, dopamine EC80; inhibition, % at 10 µM; hit rate 2% among 340,000; AID 485344, 2010; in the data active means inhibition above about 30%; inactive means below that, where a call was filed; further: 0% is about no effect
#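 Overnight-induced (tetracycline, 30 C) HEK293 T-REx cells carrying force-coupled D2 receive a no-wash calcium dye, then compound, then EC80 dopamine at 180 s; signals are read kinetically throughout.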
# D2 ag-2 – Beta-Arrestin HTS for Positive Allosteric Modulators of the Human D2 Dopamine Receptor: Agonists; D(2) dopamine receptor (Homo sapiens), P14416; DiscoveRx PathHunter D2 beta-arrestin, luminescence, 90 min; 100% = 57 uM dopamine signal; hit rate 0.084% among 360,000; activation, % (test concentration not listed); in the data active means activation above about 40%
#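 Agonist mode: compounds alone added to overnight-plated D2 PathHunter cells for 90 min at 37 C, with 57 uM final dopamine (EC100) defining full response. Beta-arrestin recruitment detected by chemiluminescent reagent, read after 1 h at ambient temperature.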
# The depositor's hits bear a star; ? = inconclusive; nt = not tested or not shown.
SMILES,D2 PAM-1,D2 PAM-2,D2 ag-1,D2 antag,D2 ag-2
COc1ccc(-c2noc(-c3ccc(Cl)cc3[N+](=O)[O-])n2)cc1OC,89.1*,18.0,-1.3,-0.3,?
CCOC(=O)C1=NN(c2ccccc2)C(=O)/C1=C\c1ccc(N(C)C)cc1,-11.3,-7.7,0.5,31.7*,-2.9
O=C(CCNS(=O)(=O)c1ccc(Br)cc1)NC1CCN(Cc2ccccc2)CC1,-42.5,nt,nt,nt,-2.0
CC(OC(=O)/C=C/c1ccccc1)C(=O)N1CCc2ccccc21 (stereo not given),-3.3,-4.2,nt,30.4*,1.2
O=C(CN1CCCCC1)N1CCc2ccccc21,-10.0,-21.4,0.5,10.7,0.8
O=S(=O)(c1ccc(Cl)cc1)n1ccc2cccnc21,-9.9,38.3*,0.3,19.0,-0.9
CCCCN(C/C=C/c1ccccc1OC)Cc1ccccc1,-33.8,-6.7,2.4,22.0,1.6
O=C(O)c1cccc(NC2=C(Cl)C(=O)c3ccccc3C2=O)c1,0.5,-2.9,nt,nt,41.5*
O=C1C2CCCCN2C(=O)N1CCCCN1CCN(c2ccccc2Oc2ccccc2)CC1 (stereo not given),-5.4,-14.9,-0.4,84.1*,-6.8
NC(=O)c1ccc(NCc2ccco2)c([N+](=O)[O-])c1,-13.7,5.1,0.7,34.5*,-4.1
O=C(Nc1ccc(N2CCN(C(=O)c3ccco3)CC2)cc1)c1ccc([N+](=O)[O-])cc1Cl,-2.5,-4.3,1.1,-0.5,4.8
COc1cc2c(cc1OC)CN(C(=O)CSc1ccc(F)cc1)CC2,5.7,-15.1,0.3,61.3*,-0.9
Cn1c(CCN2CCCC2)nc2cc(NS(=O)(=O)c3ccc(F)cc3)ccc21,-41.6,nt,nt,nt,-1.1
O=C1C(Cl)=C(N2CCN(Cc3ccccc3)CC2)C(=O)N1c1ccccc1,-15.1,-10.7,-0.5,36.7*,-2.9
O=S(=O)(c1ccc(Cl)cc1)n1cccn1,-1.1,-7.0,0.5,40.4*,-2.4
Cn1c(=O)c2[nH]c(-c3ccccc3)c(O)c2n(C)c1=O,107.6*,9.3,5.2,10.6,?
CCCc1nn2c(=O)cc(COC(=O)c3ccccc3NC(=O)COc3ccccc3F)nc2s1,nt,10.2,1.8,nt,nt
O=C1/C(=C/C=C/c2ccco2)SC(=S)N1NS(=O)(=O)c1ccccc1,-12.7,10.0,0.7,41.7*,-4.9
CC(C)(C)NCC(O)(c1ccc(Cl)cc1)c1ccc(Cl)cc1,-3.8,-8.2,0.4,-2.3,-0.7
O=C(COC(=O)c1cc([N+](=O)[O-])ccc1N1CCOCC1)Nc1ccc(Cl)cc1,-27.5,-8.1,0.6,41.8*,1.9
Cc1ccccc1N1CCN(Cc2c[nH]c3ccccc23)CC1,-18.5,-18.8,0.5,39.9*,-3.5
COc1ccc(N2CCN(S(=O)(=O)c3ccc4c(c3)CCCN4C(C)=O)CC2)cc1,nt,-3.0,0.9,nt,nt
CCOc1ccc2nc(N3CCCC(C(=O)NCCc4ccc(OCC)c(OCC)c4)C3)sc2c1 (stereo not given),nt,22.8,0.4,nt,nt
COc1cc(C(=O)N/N=C(\C)Cc2ccccc2)cc(OC)c1OC,-6.5,nt,nt,nt,1.2
O=C(NCC1COc2ccccc2O1)c1ccc(Cl)c(S(=O)(=O)N2CCOCC2)c1 (stereo not given),-0.9,-1.1,0.9,30.6*,-1.7
SMILES,D2 PAM-1,D2 PAM-2,D2 ag-1,D2 antag,D2 ag-2
Cc1ccccc1N=Cc1cc2c(cc1O)OC(N)=C(C#N)C2c1ccccc1 (stereo not given),-15.2,-0.7,0.4,33.1*,1.4
Oc1cccc(Nc2ncnc3ccccc23)c1,-10.0,3.2,0.5,51.0*,-2.3
COc1ccccc1/C=C/CN1CCC(Oc2ccc(C(=O)N3CCCCC3)cc2)CC1,-33.6,-34.7,0.4,68.6*,0.8
CC(C)c1ccc(N=c2c([N+](=O)[O-])nn(-c3ccc4c(c3)OCCO4)n2O)cc1,71.5*,-2.7,0.1,-13.5,5.9
CC(=O)c1ccc(NC(=O)CSc2nc(-c3ccccc3C)nc3c2c(=O)n(C)c(=O)n3C)cc1,nt,-8.7,nt,nt,nt
O=C(Nc1cccc(S(=O)(=O)C(F)F)c1)c1ccc(S(=O)(=O)N2CCCC2)cc1,4.0,-15.1,-0.7,58.5*,2.8
CCn1c(=O)c(C(=O)Nc2ccc(C(C)=O)cc2)nc2ccccc21,nt,4.0,0.3,nt,nt
CCn1c2ccccc2c2cc(/C=N/NC(=O)c3cccc(C)c3)ccc21,7.8,8.3,0.8,-11.5,0.7
CCOC(=O)CSc1nnc(CNC(=O)c2cccc(C)c2)n1C,-0.3,4.3,0.0,35.3*,?
CCCCCN1C(=O)/C(=C/c2c(N3CCc4ccccc4C3)nc3ccccn3c2=O)SC1=S,-7.6,nt,nt,nt,-3.7
CC(=O)c1cccc(NC(=O)Cn2cc(C(=O)c3cccc(Cl)c3)c(=O)c3ccc(C)nc32)c1,nt,-11.6,0.9,nt,nt
Cc1cc(C)nc(SCC(=O)N2CCc3ccccc32)n1,-2.3,nt,nt,nt,-2.4
Cc1ccc(Nc2ccccc2)cc1,-14.2,1.7,-0.5,40.5*,-2.3
NC(=O)CC(NC(=O)c1ccc(Cl)cc1)C(=O)NCCc1ccc(S(N)(=O)=O)cc1 (stereo not given),-4.2,-4.8,-0.4,10.5,9.8
COc1cc(O)c(C(CCN2CCOCC2)c2ccc(N(C)C)cc2)c(OC)c1 (stereo not given),-9.7,-0.2,-0.3,-39.9,-1.1
CC(=O)N1CCN(Cc2nc3scc(-c4ccccc4)c3c(=O)[nH]2)CC1,-3.8,-0.5,nt,nt,-3.6
CC(=O)N1c2ccc(S(=O)(=O)N3CCCCCC3)cc2CC1C(=O)NCc1ccc(Cl)cc1 (stereo not given),nt,3.2,-1.8,nt,nt
CCC(C)NC(=O)Cn1c(=O)n(-c2cc(OC)cc(OC)c2)c(=O)c2ccccc21 (stereo not given),nt,-5.1,nt,nt,nt
CS(=O)(=O)N(CC(=O)NCc1ccccc1)C1CCCCC1,-2.6,-7.8,-0.3,36.9*,-4.0
O=C1C(Cl)=C(NCc2cccnc2)C(=O)c2ccccc21,6.6,7.5,0.3,33.7*,?
CC(C)(CO)Nc1nc(N2CCCC2)nc(N2CCCC2)n1,-22.6,-6.9,-0.4,46.9*,-3.0
CCN(CC)S(=O)(=O)c1cc(NC(=O)c2cc([N+](=O)[O-])ccc2N2CCOCC2)ccc1C,-35.8,-4.4,0.0,37.3*,-4.5

# From PubChem BioAssay
